Results published in PubChem BioAssay (Tox21).
Inconclusive results are not listed. The source made the active and inactive calls. Calls come from the whole dose curve; as a rule, active = well fitted curve in the direction sought with a large enough effect in the repeat runs; inconclusive = weak or mixed curves; inactive = no such curve, though single readings can be large; an effect the other way counts as inactive or inconclusive.

Experiments:
[1] = qHTS RealTime-Glo MT Cell Viability Assay in HepG2 cells - 40 hour (AID 1224870); note: nearly all actives have a fitted effect of over 50% in size
How it was run: (§1)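 HepG2 cells (600/well) mixed with RealTime-Glo MT reagent, settled 5 h at 37 C/5% CO2 before compound addition. Nonlytic NanoLuc luminescence from viable-cell prosubstrate reduction read repeatedly during 40 h treatment at 37 C.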

[2] = A CellTox Green Cytotoxicity Assay to monitor cytotoxicity in HEK293 cells - 40 hour (AID 1224871); note: nearly all actives have a fitted effect of over 45% in size; note: potency is the fitted concentration of half-maximal effect
How it was run: (§2)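 Each value comes from one timepoint of a single continuous run in which HEK293 cells with CellTox Green were exposed to compound for up to 40 h at 37 C, dye fluorescence rising with cell death.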

[3] = qHTS RealTime-Glo MT Cell Viability Assay in HepG2 cells - 8 hour (AID 1224873); note: nearly all actives have a fitted effect of over 55% in size
How it was run: as §1

[4] = qHTS RealTime-Glo MT Cell Viability Assay in HEK293 cells - 40 hour (AID 1224874); conditions: RealTime-Glo luminescence; max response: active compounds read low; note: nearly all actives have a fitted effect of over 50% in size; note: potency is the fitted concentration of half-maximal effect
How it was run: (§3)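 qHTS format; HEK293 cells with NanoLuc/prosubstrate reagent, 37 C/5% CO2 for 5 h pre-dosing; compounds 23 nL in DMSO; luminescence at each time point reflects viable cells.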

[5] = A CellTox Green Cytotoxicity Assay to monitor cytotoxicity in HEK293 cells - 24 hour (AID 1224875); note: series mostly up to about 77 µM; nearly all actives have a fitted effect of over 45% in size
How it was run: as §2

[6] = A CellTox Green Cytotoxicity Assay to monitor cytotoxicity in HepG2 cells - 16 hour (AID 1224876); note: nearly all actives have a fitted effect of over 45% in size
How it was run: (§4)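 Continuous culture of HepG2 cells with a membrane-impermeant DNA dye; rising fluorescence marks dead cells. Compound exposure lasted up to 40 h at 37 C, with reads every 8 h from 0 h.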

[7] = qHTS RealTime-Glo MT Cell Viability Assay in HepG2 cells - 32 hour (AID 1224877); note: nearly all actives have a fitted effect of over 55% in size
How it was run: (§5)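 Compound treatment began 5 h after plating HepG2 cells (600/well) with NanoLuc luciferase and prosubstrate. Plates stayed at 37 C for 40 h; luminescence was captured at six time points, 0 h through 40 h.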

[8] = A CellTox Green Cytotoxicity Assay to monitor cytotoxicity in HepG2 cells - 24 hour (AID 1224878); note: nearly all actives have a fitted effect of over 45% in size
How it was run: as §4

[9] = A CellTox Green Cytotoxicity Assay to monitor cytotoxicity in HepG2 cells - 40 hour (AID 1224879); note: nearly all actives have a fitted effect of over 40% in size
How it was run: as §4

[10] = qHTS RealTime-Glo MT Cell Viability Assay in HEK293 cells - 0 hour (AID 1224880)
How it was run: as §3

[11] = A CellTox Green Cytotoxicity Assay to monitor cytotoxicity in HEK293 cells - 32 hour (AID 1224881); note: nearly all actives have a fitted effect of over 40% in size
How it was run: as §2

[12] = A CellTox Green Cytotoxicity Assay to monitor cytotoxicity in HepG2 cells - 0 hour (AID 1224882); note: nearly all actives have a fitted effect of over 35% in size
How it was run: as §4

[13] = A CellTox Green Cytotoxicity Assay to monitor cytotoxicity in HepG2 cells - 32 hour (AID 1224883); note: nearly all actives have a fitted effect of over 50% in size
How it was run: as §4

[14] = A CellTox Green Cytotoxicity Assay to monitor cytotoxicity in HEK293 cells - 8 hour (AID 1224884); note: nearly all actives have a fitted effect of over 35% in size
How it was run: as §2

[15] = qHTS RealTime-Glo MT Cell Viability Assay in HEK293 cells - 24 hour (AID 1224886); note: top concentration of the series differs between compounds; nearly all actives have a fitted effect of over 50% in size
How it was run: (§6)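 Quantitative high-throughput screen of the Tox21 10K library in HEK293: cells and RealTime-Glo reagents plated together, compound added at 5 h, luminescence monitored through 40 h at 37 C.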

[16] = qHTS RealTime-Glo MT Cell Viability Assay in HEK293 cells - 8 hour (AID 1224887)
How it was run: as §3

[17] = A CellTox Green Cytotoxicity Assay to monitor cytotoxicity in HEK293 cells - 16 hour (AID 1224888); note: nearly all actives have a fitted effect of over 35% in size
How it was run: as §2

[18] = qHTS RealTime-Glo MT Cell Viability Assay in HepG2 cells - 0 hour (AID 1224889); note: nearly all actives have a fitted effect of over 50% in size
How it was run: as §5

[19] = qHTS RealTime-Glo MT Cell Viability Assay in HEK293 cells - 16 hour (AID 1224872)
How it was run: as §6

[20] = qHTS RealTime-Glo MT Cell Viability Assay in HepG2 cells - 16 hour (AID 1224885); note: nearly all actives have a fitted effect of over 50% in size
How it was run: as §5
% is set by controls: 0 for no effect and ±100 for the full control effect.

CC[C@H](NC(C)C)[C@H](O)c1ccc(O)c2[nH]c(=O)ccc12
inactive: Potency [1] | Potency [2] | outcome [3] | max response [4] 5.21% | Potency [5] | Potency [6] | Potency [7] | Potency [8] | Potency [9] | Potency [10] | Potency [11] | Potency [12] | Potency [13] | Potency [14] | Potency [15] | Potency [16] | Potency [17] | Potency [18]

CS(C)=O
inactive: Potency [1] | Potency [2] | Potency [19] | outcome [3] | Potency [5] | Potency [6] | Potency [7] | Potency [8] | Potency [10] | Potency [11] | Potency [12] | Potency [13] | Potency [14] | outcome [20] | Potency [16] | Potency [17] | Potency [18]

CCCCCCCCCCCCCCCCC(=O)O
inactive: Potency [1] | Potency [2] | Potency [19] | max response [4] 3.49% | Potency [5] | Potency [6] | Potency [7] | Potency [8] | Potency [9] | Potency [10] | Potency [11] | Potency [12] | Potency [13] | Potency [14] | Potency [16] | Potency [17] | Potency [18]

O=C(O)CNc1ccccc1
inactive: Potency [1] | Potency [2] | outcome [3] | max response [4] 5.54% | Potency [5] | Potency [6] | Potency [7] | Potency [8] | Potency [9] | Potency [10] | Potency [12] | Potency [13] | Potency [14] | outcome [20] | Potency [15] | Potency [16] | Potency [17] | Potency [18]

O=C(O)c1c2ccccc2cc2ccccc12
inactive: Potency [1] | outcome [3] | Potency [5] | Potency [6] | Potency [7] | Potency [8] | Potency [9] | Potency [10] | Potency [13] | Potency [14] | Potency [16] | Potency [17] | Potency [18]
active: Potency [2] 34.6 µM | Potency [4] 38.8 µM

OCCOc1cccc(OCCO)c1
inactive: Potency [1] | Potency [19] | outcome [3] | max response [4] 12.3% | Potency [5] | Potency [6] | Potency [7] | Potency [8] | Potency [9] | Potency [10] | Potency [11] | Potency [12] | Potency [13] | Potency [14] | outcome [20] | Potency [15] | Potency [16] | Potency [17] | Potency [18]
